Rows were chosen to be rich in hits. Some 5% of all compounds tested hit in one or more screens of this group.
AI-2 QS mod – modulators of Vibrio harveyi AI-2 quorum sensing system; Vibrio harveyi JMH597 AI-2 luminescence/OD600 ratio, 9 h; stronger effect = lower value; strain lacks LuxN and CqsS sensors; 0 = neutral-control median; activity change, % at 7.5 µM; 300,000 compounds, 0.4% hits; AID 2094; in the data active means activity change below about -75%, passing the limit was not always enough;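 further: luminescence divided by OD600 gain over 9 h not by final OD600 alone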
PREPL inhibitor – human PREPL enzyme inhibition | Q4J6C6 | recombinant PREPL, fluorescence polarization activity-based probe | inhibition, % at 5.96 µM | 320,000 compounds, 0.68% hits | AID 2751; in the data active means inhibition above about 43%;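 further: 0% = enzyme with DMSO and 100% = wells lacking enzyme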
CHT inh – inhibitors of human choline transporter CHT; Q9GZV3; CHT-expressing cells, membrane potential dye, choline response; stronger effect = lower value; B-score at 10 µM; 310,000 compounds, 0.86% hits; AID 488975;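 active means B-score over 3 SD under the library average, and starting fluorescence ratio not unusually high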;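 further: choline stimulus applied at its EC90 after an EC20 pre-addition; B-score computed on integrated fluorescence ratio after choline addition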
CHT allo act – allosterically activates the human high affinity choline transporter; Q9GZV3; CHT-expressing cells, membrane potential dye, choline EC20; stronger effect = higher value; LV-AA mutant CHT in HEK293 cells; B-score at 10 µM; 310,000 compounds, 0.49% hits; AID 488977;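 active means initial fluorescence not abnormally high and integrated response B-score, plate-corrected, over 3 SD above library mean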
ALR inh – human ALR oxidase inhibition via reduced H2O2 | inhibition, % (concentration not given with the values) | P55789 | 290,000 compounds, 3.8% hits | purified ALR, DTT oxidation, H2O2 HRP-luminol luminescence;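 active means mean replicate inhibition above about 79%, with every replicate also reaching it, limit read from the data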
* = called active by the depositor; i = inactive; · = no result given.

SMILES	AI-2 QS mod	PREPL inhibitor	CHT inh	CHT allo act	ALR inh
O=C(CSc1nnc(-c2ccccc2F)n1C1CCCCC1)Nc1cc(C(=O)O)ccc1Cl	·	10	·	·	3
N#Cc1ccccc1OCCCN1CCC(Cc2ccccc2)CC1	10	-3	-9*	i	-27
CCn1cc(/C=N\NC(=O)c2ccc(F)cc2)cn1	1	3	i	i	98*
O=C(Nc1ccc(N2CCCCC2)cc1)C1CCCN1S(=O)(=O)c1ccc(F)cc1 (centres undefined)	·	6	·	·	80*
O=C(COc1ccccc1C(=O)O)Nc1cccc2ccccc12	·	12	·	·	-23
CN(C(=O)COn1nnc2ccc(Cl)cc21)C1CCS(=O)(=O)C1 (centres undefined)	·	16	·	·	·
COc1ccc(NC2CCCN(C(=O)CCc3cccc(Cl)c3)C2)cc1 (centres undefined)	3	24	i	i	·
Cc1oc2c(c1C(=O)O)C(=O)c1ccccc1C2=O	-83*	2	i	i	·
CC(=O)N1CCN=C1SCc1ccc(C(F)(F)F)cc1	19	15	i	i	99*
Nc1ncc(-c2ccccc2)c(-c2ccc(O)cc2O)n1	3	5	i	i	98*
CS(=O)(=O)N(CC(=O)N1CCCC1)c1cccc(F)c1	2	11	i	i	·
COc1ccccc1-c1nnc(SCC(=O)Nc2ccc3[nH]c(=O)[nH]c3c2)n1N	·	3	i	i	98*
O=C(Cn1nc(C(F)(F)F)cc1C1CC1)Nc1ccccc1F	2	-1	i	i	9
CCOCCOC(=O)C(C)Oc1ccc(Oc2ncc(Cl)cc2Cl)cc1 (centres undefined)	-2	3	i	i	-86
Cc1cccc(CS(=O)(=O)c2cn(CC(=O)N3CCOCC3)c3ccccc23)c1	0	1	i	i	2
COc1ccc(-c2nc(CS(=O)CC(=O)NC3CCCCC3)c(C)o2)cc1 (centres undefined)	7	4	i	i	66
CC1CCC(C(C)C)C(OCC(O)CN2CCOCC2)C1 (centres undefined)	22	-1	i	i	-1
CC(C)(C)c1ccc(OCC(=O)NNC(=S)NC(=O)c2ccccc2[N+](=O)[O-])c(Br)c1	24	1	i	i	92*
CN(C(=O)COC(=O)c1ccccc1Nc1ccccc1)C1CCS(=O)(=O)C1 (centres undefined)	13	-1	i	i	99*
CN=c1scc(C)n1/N=C/c1ccc(O)c(O)c1O	43	27	i	i	100*
O=C(Nc1ccc(NC(=O)C2CCCCC2)nc1)c1ccccn1	46	-10	i	i	99*
CC[n+]1c(C)n(C)c2cc(S(=O)(=O)N(C)C)ccc21	23	15	i	i	-4
COc1ccc(-n2c(O)c(/C=N/NS(=O)(=O)c3cccc([N+](=O)[O-])c3)c3ccccc3c2=O)cc1OC	4	1	i	i	89*
CC(=O)Nc1ccc(SC[C@H](C)CN2CC[C@H](C(C)(C)C)CCC2=O)cc1	·	17	·	·	99*
Cc1cc(Br)cc2c1NC(=O)C2(c1c(C)n(C)n(-c2ccccc2)c1=O)c1c(C)n(C)n(-c2ccccc2)c1=O	5	7	i	i	2
SMILES	AI-2 QS mod	PREPL inhibitor	CHT inh	CHT allo act	ALR inh
CC1CCC/C(=C\Nc2ccc(O)cc2)C1=O (centres undefined)	27	24	i	i	99*
COc1ccccc1NC(=O)c1c(NC(=O)CCC(=O)O)sc2c1CCCCC2	36	3	i	i	98*
CC(NC(=O)C1CCN(c2nnc(N3CCCC3=O)s2)CC1)c1ccccc1 (centres undefined)	23	15	i	i	10
CCOc1cc(/C=C2\NC(=O)NC2=O)cc([N+](=O)[O-])c1O	24	2	i	i	88*
Cc1ccc(OCC(=O)N(C)CC(=O)Nc2ccccc2Cl)c([N+](=O)[O-])n1	·	16	·	·	-3
CC(C)(C)NC(=O)CN(Cc1cccs1)C(=O)CCN1CCc2ccccc21	5	13	i	i	72
CC(C)(O)P(=O)(O)CCc1ccccc1	15	19	i	i	-1
O=C(CCC(=O)Nc1ccc(F)cc1)N/N=C/c1ccc(O)cc1	4	18	i	i	99*

Screening results from PubChem.
